Only some compounds are listed: those with a hit (about 21% of all), similar ones and a draw of the others.
HCV inhibitor: qHTS Assay for Inhibitors of Hepatitis C Virus (HCV); Potency, µM (series often up to 41.8 µM), for the others: at the highest dose activity change, negative = inhibition, hits mostly inhibitors; actives 3.4% (n = 340,000); Huh7.5.1 HCVcc-Cre infection, luciferase reporter, 44 h; AID 651820, 2012; note: potency is the fitted concentration of half-maximal effect; % is set by controls: 0 for no effect and ±100 for the full control effect
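Compounds are dispensed onto cells plated 4 h earlier at 1,000 per well, with HCVcc-Cre virus (about 0.5 moi) added next. Following 44 h of culture, luminescent signal is measured for 15 sec after 15 min with substrate at room temperature.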
Pf growth 48h: Primary qHTS for delayed death inhibitors of the malarial parasite plastid, 48 hour incubation; P. falciparum luciferase growth in erythrocytes, 48 h; Potency, µM (highest dose often 28.7 µM), for inactives: at the highest dose activity change, negative = inhibition, hits mostly inhibitors; actives 5.9% (n = 310,000); note: potency is the fitted concentration of half-maximal effect; % is set by controls: 0 for no effect and ±100 for the full control effect
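Luciferase-expressing P. falciparum in infected erythrocytes (2% hematocrit, 0.1% parasitemia final) in RPMI 1640/0.5% Albumax were exposed to compound for 48 hours at 37 C, 5% CO2; growth read as luminescence.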
AMA1-RON2 inh: qHTS for Inhibitors of AMA1-RON; Towards Development of Antimalarial Drug Lead: Primary Screen; AlphaScreen AMA1-biotinylated RON2 peptide binding; Potency, µM (series often up to 58.2 µM), for inactives: top-dose activity change, negative = inhibition, usual class: inhibitors; actives 0.2% (n = 360,000); AID 720542, 2013;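 note: potency is the fitted concentration of half-maximal effect; 0% = vehicle wells and -100% = peptide control; nearly all actives have a fitted effect of over 45% in size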
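AMA1 (3D7) with his tag at 25 nM final met compounds first, then biotinylated RON2 peptide at 25 nM; detection used donor plus acceptor beads, 10 µg/mL apiece, read by AlphaScreen after 30 min at room temperature.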
Shiga inhibitor: A qHTS for Small Molecule Inhibitors of Shiga Toxin. Vero cells, Shiga toxin protein synthesis inhibition reporter. inhibition, % at 38.7 µM. actives 9.2% (n = 290,000); in the data active = inhibition mostly above about 28%, no sharp cut-off; inactive = mostly below about 43%; note: 0% is about no effect
Pf growth 96h: Primary qHTS for delayed death inhibitors of the malarial parasite plastid, 96 hour incubation | P. falciparum luciferase reporter growth, 96 h | Potency, µM (highest dose often 28.7 µM), for inactives: at the top dose activity change, negative = inhibition, hits mostly inhibitors | actives 6.9% (n = 320,000) | AID 504834, 2011; note: potency is the fitted concentration of half-maximal effect; % is set by controls: 0 for no effect and ±100 for the full control effect
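Compounds incubated with erythrocytes infected by luciferase-expressing P. falciparum (2% hematocrit, 0.05% parasitemia final) for 96 hours, 37 C in 5% CO2. Growth inhibition scored as decreased luciferase luminescence.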
CHX counter: Cycloheximide Counterscreen for Small Molecule Inhibitors of Shiga Toxin | cell reporter, cycloheximide protein synthesis inhibition counterscreen | max response, % | actives 12% (n = 300,000); in the data active = max response mostly above about 13%, no sharp cut-off; inactive = mostly below about 14%; note: read at 38.3 µM for the half of the compounds with a filed dose; 0% is about no effect
The depositor's hits bear a star; i = inactive; ? = inconclusive; nt = no result shown; + = active, no number; [ ] = dose if it differs, or a comment. Unless noted, calls come from the whole dose curve; as a rule, active = well fitted curve in the direction sought with a large enough effect; inconclusive = small, poorly fitted or top-dose-only effect, or another doubt; inactive = no such curve, though single readings can be large; an effect the other way counts as inactive or inconclusive.

SMILES	HCV inhibitor	Pf growth 48h	AMA1-RON2 inh	Shiga inhibitor	Pf growth 96h	CHX counter
NNS(=O)(=O)c1ccc(Sc2ccccn2)c([N+](=O)[O-])c1	9%	10%	-6%	36	17%	15*
CC(C)(C)c1nn(-c2ccccc2)c2[nH]c(=O)c(CNCc3ccco3)cc12	-29%	?	101%	18	?	12
COc1ccc(OC(C)C(=O)Nc2ccccc2F)cc1 (centres undefined)	-2%	-13%	0%	24	?	0
CN1CCN(C(=O)Nc2cccc(-c3ccccc3)c2)CC1	8%	0%	-9%	-2	50%	1
O=[N+]([O-])c1cccc2[nH]ncc12	35%	nt	5%	nt	nt	nt
Cc1cccc(Sc2ccc([N+](=O)[O-])cc2[N+](=O)[O-])n1	-27%	?	-19%	1	8.3µM*	-1
CC(=O)NNc1ncnc2ccccc12	5%	23%	64%	3	25%	8
CC(C)COC(=O)Nc1nnc(SCCOc2ccccc2)s1	3%	22%	6%	6	459%	0
COc1ccc2oc(C(=O)NCCC(C)C)c(C)c2c1	-8%	i	4%	89	178%	58*
CCOC(=O)N1CCN(c2cc3nccnc3cc2F)CC1	6%	12%	-16%	-6	nt	-2
O=C(Nc1ccc(F)cc1)c1sccc1SCc1cccc(C(F)(F)F)c1	7%	9.3µM*	94%	-12	?	6
COCCn1c(=O)[nH]c2cc(C(=O)Nc3cccc(C(C)=O)c3)ccc2c1=O	-19%	-9%	5%	2	2%	-6
Cc1ccc(NC(=O)C2(N(C(=O)Cn3nnnc3N)c3ccc(C)cc3)CCCCC2)cc1	3%	15%	-4%	-30	13µM*	-2
COc1ccc(-c2c(C(=O)c3ccc(Br)cc3)[nH]c(N)c2C(=O)c2ccccc2)cc1OC	nt	nt	10%	nt	nt	nt
CCCCN(CC)Cc1c(C)[nH]c2c(ccc3ccccc32)c1=O	-6%	?	7%	12	-10%	5
O=C(CSc1nnc(NC(=O)c2ccc(F)cc2F)s1)NC1CC1	2%	51%	-5%	23	-1%	5
Cc1nc(NC(=S)NC(=O)c2ccccc2)sc1C	-8%	0%	45%	69*	114%	39*
CC1=CC(=C(C#N)C#N)C=C(C)N1Cc1ccc(Cl)cc1	2%	2.1µM*	0%	-6	-89%	8
N#Cc1nc(-c2ccc(Cl)cc2)oc1N1CCCCC1	?	16%	?	27	33%	6
COc1ccc(CC2SC(=Nc3ccc(F)cc3)NC2=O)cc1 (centres undefined)	3%	2.9µM*	1%	-8	-25%	-1
CC(C)[C@@H]1NC(=O)c2cc([N+](=O)[O-])cc(I)c2NCC[C@@H](C(N)=O)NC(=O)[C@H](CO)NC1=O	2%[8.37 µM]	0%	nt	-19	-13%	-4
CCOC(=O)C1CCCN(C(=O)c2ccc3c(c2)C(C)(C)CCC3(C)C)CC1 (centres undefined)	nt	nt	-6%	nt	nt	nt
C[C@@H](C(=O)Nc1ccc2ccccc2c1)[C@H]1C[C@]1(C)[C@H](NP(=O)(c1ccccc1)c1ccccc1)c1ccccc1	5%[8.37 µM]	?	nt	6	10µM*	-3
CC1=CC(=C(C#N)C#N)C=C(C)N1CCN1CCN(C(=O)Nc2ccc(Cl)c(Cl)c2)CC1	?	?	-13%	-7	?	1
Cc1ccc(C)n1-c1ccc(-c2ccnc(N)n2)cc1	-9%	?	0%	28	?	24*
SMILES	HCV inhibitor	Pf growth 48h	AMA1-RON2 inh	Shiga inhibitor	Pf growth 96h	CHX counter
CCOC(=O)N1CCN(Cc2cccs2)CC1	5%	21%	-22%	-15	-9%	1
CC(=O)c1cccc(NC(=O)c2cc(-c3ccco3)on2)c1	10%	209%	5%	97*	-24%	35*
Cc1ccc(S(=O)(=O)N2CCC(Oc3cccc(C(F)(F)F)c3)CC2)cc1	?	2%	9%	-4	2.3µM*	-9
Nc1nc(-c2cc3c(cc2Cl)OCCO3)cs1	?	34%	10%	44*	?	40*
CCN(C(=O)C1CCN(c2nc(-c3ccc(OC)cc3)no2)CC1)c1ccc(OC)cc1	8.9µM*	9.3µM*	-17%	-6	2%	8
Cc1cc(NS(C)(=O)=O)c(=O)n(Cc2cccc(F)c2)c1	15%	17%	-2%	-2	2.6µM*	-3
COc1ccc(C#Cc2cccc(-c3nc(C(=O)N4CCN(C)CC4)cc4c3[C@H](CCO)N(S(=O)C(C)(C)C)C4)c2)cc1OC (some centres undefined)	nt	nt	-3%	nt	nt	nt
CCN(CC)C(=O)C1=C(C)N(Cc2ccc(F)cc2)C(=O)C(CC(=O)NCC2CCCCC2)C1 (centres undefined)	nt	nt	-4%	nt	nt	nt
COc1cccc(C2=NOC(C(=O)N3CCC4(CC3)OCCO4)C2)c1 (centres undefined)	15%	46%	-14%	97*	14%	52*
CCCc1nc2ccc(NC(=O)c3cccs3)cc2c(=O)n1Cc1ccc(Cl)cc1	?	0.47µM*	-1%	10	2%	9
COc1cc(C(=O)Nc2ccc(S(=O)(=O)N3CCCCC3C)cc2)cc(OC)c1OC (centres undefined)	13µM*	8.3µM*	-9%	8	?	-4
Cc1ccccc1-c1nnc(SCC(=O)Nc2cccnc2Cl)o1	11%	nt	15%	nt	nt	nt
COc1ccc(OCc2cc(C(=O)NC(C)c3csc(C)n3)no2)c(Cl)c1 (centres undefined)	-24%	39%	-1%	62*	23%	63*
Cc1ccc(CN2CC(=O)N3[C@H]4c5ccccc5OC[C@@H]4[C@H](c4ccccc4)[C@]3(C)C2=O)cc1	?	9.3µM*	8%	nt	?	nt
Cc1ccc(N/C=C(/C#N)c2ccsc2)cc1C	2%	150%	-6%	87*	263%	42*
Cc1csc(NC(=O)/C=C/c2ccc3c(c2)OCO3)n1	?	161%	14%	91*	23%	74*
Cc1cc(C)n(-c2cc(N3CCN(S(=O)(=O)c4ccc(Cl)cc4)CC3)ccc2[N+](=O)[O-])n1	?	7.4µM*	12%	-12	8%	2
O=C(NCc1ccccc1)[C@]1(C(F)(F)F)C[C@H](CCC2CCCCC2)CCCO1	nt	nt	nt	14	nt	1
COc1cc(/C=N/NC(=O)c2cccc([N+](=O)[O-])c2)ccc1OCc1ccc(C)cc1	?	12%	0%	62*	0%	22*
O=C(COc1cccc2cccnc12)NNC(=S)Nc1ccccc1	nt	-22%	nt	9	0.66µM*	2
CC1CCCCN1C(=O)C1CC(c2ccc(F)cc2)=NO1 (centres undefined)	6%	80%	-4%	90*	?	59*
CCn1c(SCc2nc3ccccc3s2)nnc1-c1cccs1	-27%	-18%	10%	59*	10µM*	59*
Cc1nc(C(=O)O)cc([N+](=O)[O-])c1C	nt	nt	-8%	nt	nt	nt
CCOC(=O)c1ccc(OCC(=O)c2ccc(O)cc2O)cc1	7%	76%	0%	50*	53%	18*

Compound activity as filed in PubChem BioAssay.
